Screening results: PubChem, National Center for Advancing Translational Sciences (NCATS)
A selection: hits, their analogues and other compounds. The true share with any hit is near 3%.
HBB splice mod = hemoglobin beta splicing modulation; HBB splicing reporter cell assay, activation; EGFP reporter with mutant IVS2-654 intron; response scale: normalised to 500 nM splice-correcting PNA; Potency, µM (doses to about 46.1 µM), for the others: at the top dose activation, most hits filed as activators; actives 0.06% (n = 65,000); AID 925; also: potency is read from the fitted curve at half-maximal effect; 0% is about no effect
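HeLa cells stably expressing EGFP interrupted by mutant beta-globin intron 2 (IVS2-654), 500/well in 2% FCS. Treated with compound for 2 days at 37C. Splicing correction scored as total well GFP intensity (488 nm excitation, 500-520 nm emission); 500 nM antisense PNA served as control.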
UbGFP stabilizer = proteasome inhibitors stabilizing ubiquitin-GFP reporter; AID 526; Ubiquitin-GFP reporter cells, proteasome inhibition, GFP fluorescence; response scale: untreated = 0%, 10 µM MG-132 = 100%; Potency, µM (top dose mostly 45.9 µM), without a hit: top-dose activation (GFP accumulation), actives largely listed as activators; 67,000 tested, under 10 active; active = well fitted activation curve with a large enough effect, not every such curve was filed as active; inconclusive = small, poorly fitted or top-dose-only effect, or another doubt; inactive = no such curve, though single readings can be large or run the other way; also: potency is read from the fitted curve at half-maximal effect
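Proteasome block read as GFP accumulation: ubiquitin(G76V)-GFP U2OS cells exposed to compound (2.9 nM–46 uM) for 4 hr at 37 C. Normalization used untreated cells as 0% and 10 uM MG-132 as 100%; concentration-response curves fitted.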
Tau fil binding = binds recombinant human tau filaments; recombinant tau filaments, thioflavin S fluorescence, 15 h; filaments grown with octadecylsulfate alongside compound; Potency, µM (series often up to 57.1 µM), inactives show top-dose activity change, negative = inhibition; actives 2% (n = 71,000);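 also: potency is read from the fitted curve at half-maximal effect; % is scaled to controls: 0 for no effect and ±100 for the full control effect; actives lower thioflavin S fluorescence by blocking filaments or displacing dye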
Target sequence (P10636 whole entry, looked up): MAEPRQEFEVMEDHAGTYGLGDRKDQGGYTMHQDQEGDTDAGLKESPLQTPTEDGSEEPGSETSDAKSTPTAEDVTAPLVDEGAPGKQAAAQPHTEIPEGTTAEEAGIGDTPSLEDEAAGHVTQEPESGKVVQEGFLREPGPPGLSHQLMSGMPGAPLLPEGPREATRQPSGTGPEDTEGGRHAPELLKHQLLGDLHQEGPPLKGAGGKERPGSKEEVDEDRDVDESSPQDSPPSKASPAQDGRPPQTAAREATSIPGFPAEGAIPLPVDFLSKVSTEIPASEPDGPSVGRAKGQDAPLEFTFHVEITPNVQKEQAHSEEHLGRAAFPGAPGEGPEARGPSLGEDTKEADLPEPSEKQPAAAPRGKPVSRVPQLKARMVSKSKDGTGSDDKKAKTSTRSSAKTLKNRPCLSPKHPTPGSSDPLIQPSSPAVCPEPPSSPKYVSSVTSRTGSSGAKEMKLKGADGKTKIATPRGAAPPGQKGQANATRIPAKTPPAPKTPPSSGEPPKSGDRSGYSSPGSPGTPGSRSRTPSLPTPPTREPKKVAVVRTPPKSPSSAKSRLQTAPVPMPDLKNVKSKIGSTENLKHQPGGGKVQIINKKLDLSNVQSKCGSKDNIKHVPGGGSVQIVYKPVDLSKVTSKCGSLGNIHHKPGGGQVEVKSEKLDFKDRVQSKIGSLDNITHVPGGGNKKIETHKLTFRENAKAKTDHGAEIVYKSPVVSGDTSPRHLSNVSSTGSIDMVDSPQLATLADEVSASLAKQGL
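Tau 2 uM in ThS buffer dispensed; compound added; 60 uM ODS added (finals 1 uM tau, 30 uM ODS); 15 h 37 C; fluor ex450/em510.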
Hsp90 Hop PPI = changes Hsp90-Hop TPR2A binding signal, up or down; actives 0.44% (n = 71,000); AID 595; AlphaScreen TPR2A-His6 binding biotin-Hsp90 C-terminal peptide; Potency, µM (highest dose often 57 µM), for inactives: top-dose activity change, negative = inhibition; active = well fitted curve in either direction with a large enough effect; inconclusive = small, poorly fitted or top-dose-only effect, or another doubt; also: potency is read from the fitted curve at half-maximal effect; % is scaled to controls: 0 for no effect and ±100 for the full control effect
GFP derepression = derepresses silenced GFP locus in mouse C127i cells; mouse C127i GFP locus derepression, cytometry, 30 h; Potency, µM (titrated, usually from 46.1 µM), without a hit: at the top dose GFP derepression (activation); actives 0.09% (n = 68,000); AID 597; also: % of control where 0% means no effect
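Derepression screen: silenced CMV-GFP reporter in murine C127i cells, 30 h compound incubation at 37 C, washed cells imaged by laser-scanning cytometer to enumerate GFP-expressing objects of 20 to 120 um.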
ERK AVP block = vasopressin-driven ERK pathway inhibition. HEK293-V1b, vasopressin-stimulated pERK AlphaScreen. Potency, µM (top dose mostly 57.5 µM), for inactives: top-dose activity, negative = inhibition, usual class: inhibitors. actives 0.99% (n = 72,000). AID 995; also: potency is read from the fitted curve at half-maximal effect; % is scaled to controls: 0 for no effect and ±100 for the full control effect; nearly all actives have a fitted effect of over 55% in size
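Overnight-seeded V1b-HEK293 cells in 1% FBS got compound, then vasopressin (25 nM final, 5 min, 37C), then lysis buffer. AlphaScreen detection of phospho-ERK; activity normalized to basal and full-stimulation controls.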
Numbers without * were called inactive; ? = inconclusive; . = no result shown; [ ] = dose if it differs, or a comment. Unless noted, calls follow the shape of the dose curve; as a rule, active = well fitted curve in the direction sought with a large enough effect; inconclusive = small, poorly fitted or top-dose-only effect, or another doubt; inactive = no such curve, though single readings can be large; an effect the other way counts as inactive or inconclusive.

SMILES	HBB splice mod	UbGFP stabilizer	Tau fil binding	Hsp90 Hop PPI	GFP derepression	ERK AVP block
CCN(CC)Cc1cc(Nc2ccnc3cc(Cl)ccc23)ccc1O	-1%[20.6 µM]	3%[20.5 µM]	3.2µM*	-4%[26 µM]	-1%[20.6 µM]	-6%[25.7 µM]
COc1cccc(O)c1O	.	.	.	.	.	-31%
Oc1cc(O)c2c(c1)O[C@H](c1ccc(O)c(O)c1)[C@@H](O)[C@@H]2c1c(O)cc(O)c2c1O[C@@H](c1ccc(O)c(O)c1)[C@H](O)C2	1%[9.22 µM]	-1%[9.17 µM]	2%[11.4 µM]	-21%[11 µM]	2%[9.22 µM]	-19%[11.5 µM]
Cc1c(Cl)c(S(N)(=O)=O)cc2c1=NC=NS=2(=O)O	0%[9.22 µM]	-3%[9.17 µM]	12%[11.4 µM]	-1%[11 µM]	9%[9.22 µM]	4%[11.5 µM]
CCOC(=O)COn1c(=O)c(-c2ccc(OC)c(OC)c2)[n+]([O-])c2ccccc21	.	.	.	.	6%[20.6 µM]	.
c1ccc(CSc2nnc3c(n2)OC(c2ccco2)Nc2ccccc2-3)cc1 (stereo unspecified)	1%[0.0738 µM]	9%[9.17 µM]	4µM*	-12%[11 µM]	0%	?
CCOC(=O)c1nnc2cc(-c3ccc(Br)cc3)nn2c1C	.	6%	10µM*	-6%	-2%	8%
COc1cc(NC(=O)C2CCCO2)c(OC)cc1NC(=O)c1ccccc1 (stereo unspecified)	0%	1%	25µM*	-11%	0%	-19%
CC(C)C[C@H](NC(=O)[C@@H](O)[C@@H](N)Cc1ccccc1)C(=O)O	1%	2%	-3%	-9%	-1%	1%
O[C@H]([C@H](O)[C@@H](O)c1nc2ccccc2[nH]1)[C@@H](O)c1nc2ccccc2[nH]1	2%[9.22 µM]	4%[9.17 µM]	6%[11.4 µM]	-2%[11 µM]	0%[9.22 µM]	3%[11.5 µM]
O=C(CSc1nnc(CNC(=O)c2cccs2)o1)c1ccc(Cl)cc1	-1%	5%	3%	-1%	0%	?
O=C(CSc1nnc(-c2ccccc2)o1)c1nnc(-c2ccccc2)o1	0%	0%	4µM*	-19%	0%	-29%
COc1cc(NC(=O)C2CCCN2C(=O)C2CCC(C)CC2)cc(OC)c1OC (stereo unspecified)	0%	-8%	-30%	-4%	.	.
O=C(CSc1nnc(CNC(=O)c2ccccc2F)o1)c1ccc(Cl)cc1	-1%	3%	32µM*	-2%	-2%	-6%
CCOC(=O)Nc1ccc2c(c1)N(C(=O)N1CCN(C)CC1)c1ccccc1S2	0%[1.84 µM]	-5%	16µM*	?	4%	?
Nc1[nH]nc2nc3ccccc3nc12	.	-1%	40µM*	-8%	-1%	-14%
O=P(O)(CCP(=O)(O)c1ccccc1)c1ccccc1	6%[9.22 µM]	2%[9.17 µM]	4%[11.4 µM]	-2%[11 µM]	2%[9.22 µM]	22%[11.5 µM]
CCN1C(=O)[C@@H]2[C@H]3C(=CC[C@H]2C1=O)C(=O)[C@H]1OC1[C@H]3O (stereo partly specified)	5%[9.22 µM]	.	.	.	.	29%[11.5 µM]
NCCc1nc(-c2nc(C(=O)O)cs2)cs1	5%[9.22 µM]	0%[9.17 µM]	2%[11.4 µM]	-5%[11 µM]	9%[9.22 µM]	-20%[11.5 µM]
COc1cc2nncc(SCc3ccc(Cl)c(Cl)c3)c2cc1OC	1%[9.22 µM]	7%[9.17 µM]	3%[11.4 µM]	-5%[11 µM]	3%[9.22 µM]	-2%[11.5 µM]
COc1ccc(-n2c(=O)c(-c3cc(F)cc(F)c3)nc3cnc(N4CCNCC4)nc32)cc1	-1%	0%	3.2µM*	2%	0%[9.22 µM]	9%
O=c1[nH]c2ccccc2n1CCCSCCCn1c(=O)[nH]c2ccccc21	0%[57.5 µM]	-4%	18%	-5%	0%	32µM*
CCOC(=O)C1=C(C)NC(=O)NC1c1ccc(OCC(=O)OC)c(OC)c1 (stereo unspecified)	0%[57.5 µM]	-3%	-14%	-2%	2%	8%
COc1nc(Nc2ccc(O)cc2)nc(OC(C(F)(F)F)C(F)(F)F)n1	-2%	14%	-11%	6%	-3%	2µM*
CCOC(=O)c1cc(-c2ccc(N)cc2)sc1N	0%[0.369 µM]	-4%	25µM*	-26%	1%	-32%
SMILES	HBB splice mod	UbGFP stabilizer	Tau fil binding	Hsp90 Hop PPI	GFP derepression	ERK AVP block
CC(C)C1=CC2=CC[C@H]3[C@@](C)(CCC[C@]3(C)C(=O)O)[C@@H]2CC1	.	-3%	?	-1%	2%[9.22 µM]	.
CCN(CC)C(=O)CSc1nc(C)cc(-c2cccs2)c1C#N	-1%[9.22 µM]	-8%	61%	0%	2%	1%
CC(C)(C)NCC(O)COc1ccccc1C(C)(C)C (stereo unspecified)	0%[57.5 µM]	-2%	-4%	-2%	-2%	5%
O=C1CN2CCN(CC2)CC(=O)Nc2ccc(cc2)S(=O)(=O)c2ccc(cc2)NC(=O)CN2CCN(CC2)CC(=O)Nc2ccc(cc2)S(=O)(=O)c2ccc(cc2)N1	7%[9.22 µM]	7%[9.17 µM]	69%[11.4 µM]	-5%[11 µM]	0%[9.22 µM]	10%[11.5 µM]
CCc1ccc(C2CC(c3ccccc3Cl)Nc3nc(N)nn32)cc1 (stereo unspecified)	-1%	6%	20µM*	-4%	-2%	-17%
FC(F)(F)c1cc(CN2CC3(CCNCC3)C2)cc(C(F)(F)F)c1	1%	-6%	13µM*	-2%	3%[9.22 µM]	-9%
CCN1CCN(c2nc3c(C)cccn3c(=O)c2/C=C(\C#N)S(=O)(=O)c2ccccc2)CC1	.	.	.	.	-4%[20.6 µM]	.
Cn1c(=O)[nH]c(=O)c2c1nc(N1CCCC1)n2CCCSc1nc2ccccc2o1	1%[57.5 µM]	-3%	8%	-2%	3%	-17%
COc1ccc2[nH]cc(CCNc3nc(-c4ccccc4OC)nc4ccccc34)c2c1	-2%	5%	2.5µM*	-20%	2%[9.22 µM]	?
CN1CCN(c2nc(-c3cccnc3)nc3ccccc23)CC1	0%[9.22 µM]	2%	22%	-4%	-4%	-24%
CCC(=O)Nc1ccc2nc(C)n(CC(=O)Nc3ccccc3)c(=O)c2c1	-1%	-4%	13µM*	-3%	1%	-7%
COc1cccc(C2c3c(oc4cc(C)c(C)cc4c3=O)C(=O)N2CCCN(C)C)c1 (stereo unspecified)	0%	6%	-29%	-3%	-4%	-14%
